Laboratory results reported in PubChem BioAssay (NCATS).
Values joined by “and” are separate entries in the source; they are usually repeats but may differ in a detail not shown here. Identical values can stand only once. Unmarked numbers belong to inactive results. Inconclusive results are not listed. Active and inactive are the calls of the source. Unless noted, calls come from the whole dose curve; as a rule, active = well fitted cell-killing curve with a large enough effect; inconclusive = small, poorly fitted or top-dose-only effect, or effect the other way; inactive = flat fitted curve, though single readings scatter.

System: not listed separately
Test: qHTS assay for cell viability of HEK293 cells (AID 743288); note: % is set by controls: 0 for no effect and ±100 for the full control effect; nearly all actives have a fitted effect of over 50% in size
Conditions: ATP luminescence (CellTiter-Glo), 18 h, hits give low values
Procedure, shortened: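 HEK293, 18 h, 37 C, ATP luminescence. Cells at 2,000/well were allowed at least 5 h to settle before dosing; CellTiter-Glo developed 30 min at RT.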

Compound | max response
CC(C)=C1CCC(C)CC1=O (configuration not stated) | 10.3%
O=CNc1ccccc1 | -2.01%
CNc1ccc([N+](=O)[O-])cc1 | 0.311%
Nc1nc(CC(=O)O)cs1 | -0.757%
O=Cc1ccc(CO)o1 | 6.14%
O=[N+]([O-])c1ccc(NCCO)c(OCCO)c1 | -2.57%
O=C(O)c1c(Cl)cccc1Cl | -0.226%
CCCCCNCCCCC | 0.935% and 1.64%
Nc1ccccc1[N+](=O)[O-] | -7.67%
C=C(C)C(=O)OCCCCCC | 6.76%
NC(=O)c1ccccc1[N+](=O)[O-] | 7.1%
Nc1cc(Cl)c([N+](=O)[O-])cc1O | -3.32%
Fc1ccccc1 | 9.93%
CC(C)(C)OCC1CO1 (configuration not stated) | -0.898%
CCCOCC(C)OCC(C)O (configuration not stated) | -8.35%
O=Nc1ccc(NO)cc1 | -9.92%
CCOC(=O)C(C)C(C)=O (configuration not stated) | 2.57%
ClCCl | -3.33%
O=C(Cl)c1cccc([N+](=O)[O-])c1 | -15.1%
Cc1ccccc1C=O | 5.96%

Compound | max response
CCCCC=O | -6.95%
Cc1ccccc1Br | -0.991%
Cc1ccccc1C(=O)O | -7.38%
c1ccc2[nH]cnc2c1 | 3.37%
C=Cc1ccccn1 | 3.38%
COC(=O)CC#N | 6.11%
CCCCC(CC)C(=O)O (configuration not stated) | -7.06%
CC(CCl)OC(C)CCl (configuration not stated) | -14.3%
O=C(Cl)c1ccccc1[N+](=O)[O-] | -5.53%
CC(C)Nc1ccccc1 | -1.42%
Cc1ccc(C)c([N+](=O)[O-])c1 | 4.94%
O=C1NC(=O)c2cc([N+](=O)[O-])ccc21 | -4.71%
Cc1c(N)cccc1[N+](=O)[O-] | 11.6%
O=C1CCC(=O)O1 | -3.25%
COc1cccc2sc(N)nc12 | -3.84%
C1CCC2OC2C1 (configuration not stated) | -1.95%
Cc1ccc(C(=O)O)cc1 | -10.4%
CC(=O)c1ccccc1[N+](=O)[O-] | 7.31%
C=CCCCCCC | 3.39%

System: not listed separately
Test: qHTS assay for cell viability of the p53RE-bla HCT-116 cell line (AID 743292); note: % is set by controls: 0 for no effect and ±100 for the full control effect; nearly all actives have a fitted effect of over 55% in size
Conditions: p53RE-bla HCT-116 viability, ATP luminescence, 16 h; series mostly up to 95 µM; activity change, negative = cytotoxicity: at the top concentration
Procedure, shortened: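 HCT-116 p53RE-bla cells seeded 4,000/well; 5 h at 37 C; compound (DMSO) added; 16 h at 37 C; CellTiter-Glo added, 30 min RT; luminescence read.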

Compound | activity change, negative = cytotoxicity | Potency
CC(C)=C1CCC(C)CC1=O (configuration not stated) | 4.41% | –
O=CNc1ccccc1 | -2.3% | –
CNc1ccc([N+](=O)[O-])cc1 | -6.28% | –
Nc1nc(CC(=O)O)cs1 | 13.5% | –
O=Cc1ccc(CO)o1 | 8.18% | –
O=[N+]([O-])c1ccc(NCCO)c(OCCO)c1 | -0.904% | –
O=C(O)c1c(Cl)cccc1Cl | 3.32% | –
CCCCCNCCCCC | – | inactive
Nc1ccccc1[N+](=O)[O-] | -1.96% | –
C=C(C)C(=O)OCCCCCC | -3.63% | –
NC(=O)c1ccccc1[N+](=O)[O-] | 3.77% | –
Nc1cc(Cl)c([N+](=O)[O-])cc1O | -3.64% | –
Fc1ccccc1 | -7.4% | –
CC(C)(C)OCC1CO1 (configuration not stated) | -2.77% | –
CCCOCC(C)OCC(C)O (configuration not stated) | -0.0871% | –
O=Nc1ccc(NO)cc1 | -3.42% | –
CCOC(=O)C(C)C(C)=O (configuration not stated) | 6.47% | –
ClCCl | -1.92% | –
O=C(Cl)c1cccc([N+](=O)[O-])c1 | -3.02% | –
Cc1ccccc1C=O | 4.57% | –

Compound | activity change, negative = cytotoxicity | Potency
CCCCC=O | -2.28% | –
Cc1ccccc1Br | -2.42% | –
Cc1ccccc1C(=O)O | -2.75% | –
c1ccc2[nH]cnc2c1 | -6.12% | –
C=Cc1ccccn1 | -4.84% | –
COC(=O)CC#N | 5.31% | –
CCCCC(CC)C(=O)O (configuration not stated) | -5.63% | –
CC(CCl)OC(C)CCl (configuration not stated) | -6.96% | –
O=C(Cl)c1ccccc1[N+](=O)[O-] | 6.45% | –
CC(C)Nc1ccccc1 | 6.64% | –
Cc1ccc(C)c([N+](=O)[O-])c1 | -6.04% | –
O=C1NC(=O)c2cc([N+](=O)[O-])ccc21 | -7.93% | –
Cc1c(N)cccc1[N+](=O)[O-] | 1.61% | –
O=C1CCC(=O)O1 | 9.11% | –
COc1cccc2sc(N)nc12 | 6.13% | –
C1CCC2OC2C1 (configuration not stated) | -6.46% | –
Cc1ccc(C(=O)O)cc1 | -6.99% | –
CC(=O)c1ccccc1[N+](=O)[O-] | 9.69% | –
C=CCCCCCC | 1.45% | –

Target: Nuclear receptor subfamily 1 group I member 2 (Rattus norvegicus) (UniProt Q9R1A7)
Test: qHTS assay for small molecule activators of the rat pregnane X receptor (rPXR) signaling pathway (AID 651751; call rule not given here; note: 0% is about no effect)
Conditions: rPXR reporter cells, luciferase (One-Glo), 24 h

Nuclear receptor subfamily 1 group I member 2 (Rattus norvegicus), sequence (Q9R1A7 whole entry, looked up): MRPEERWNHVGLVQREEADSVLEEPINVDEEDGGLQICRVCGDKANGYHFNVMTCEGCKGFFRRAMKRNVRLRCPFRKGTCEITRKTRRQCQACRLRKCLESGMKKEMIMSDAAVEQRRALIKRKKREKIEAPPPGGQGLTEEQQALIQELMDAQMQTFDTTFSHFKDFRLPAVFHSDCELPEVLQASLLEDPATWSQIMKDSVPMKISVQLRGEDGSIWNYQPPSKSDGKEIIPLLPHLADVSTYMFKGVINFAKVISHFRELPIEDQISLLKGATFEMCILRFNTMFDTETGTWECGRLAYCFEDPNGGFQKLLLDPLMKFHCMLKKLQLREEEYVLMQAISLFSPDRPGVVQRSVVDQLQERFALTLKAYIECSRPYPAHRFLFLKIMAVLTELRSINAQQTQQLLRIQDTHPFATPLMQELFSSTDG

Compound | max response
CC(C)=C1CCC(C)CC1=O (configuration not stated) | -2.32%
O=CNc1ccccc1 | 1.37%
CNc1ccc([N+](=O)[O-])cc1 | 8.26%
Nc1nc(CC(=O)O)cs1 | -3.19%
O=Cc1ccc(CO)o1 | 1.25%
O=[N+]([O-])c1ccc(NCCO)c(OCCO)c1 | -2.89%
O=C(O)c1c(Cl)cccc1Cl | -2.07%
CCCCCNCCCCC | 7.61% and 1.33%
Nc1ccccc1[N+](=O)[O-] | -0.731%
C=C(C)C(=O)OCCCCCC | -0.698%
NC(=O)c1ccccc1[N+](=O)[O-] | -1.43%
Nc1cc(Cl)c([N+](=O)[O-])cc1O | 3.19%
Fc1ccccc1 | 3.18%
CC(C)(C)OCC1CO1 (configuration not stated) | 0.0184%
CCCOCC(C)OCC(C)O (configuration not stated) | -1.49%
O=Nc1ccc(NO)cc1 | -3.74%
CCOC(=O)C(C)C(C)=O (configuration not stated) | 4.21%
ClCCl | 1.89%
O=C(Cl)c1cccc([N+](=O)[O-])c1 | -6.23%
Cc1ccccc1C=O | 1.66%

Compound | max response
CCCCC=O | -1.64%
Cc1ccccc1Br | -1.24%
Cc1ccccc1C(=O)O | -1.94%
c1ccc2[nH]cnc2c1 | 3.1%
C=Cc1ccccn1 | 2.42%
COC(=O)CC#N | -1.86%
CCCCC(CC)C(=O)O (configuration not stated) | 1.13%
CC(CCl)OC(C)CCl (configuration not stated) | 2.99%
O=C(Cl)c1ccccc1[N+](=O)[O-] | 1.88%
CC(C)Nc1ccccc1 | 4.55%
Cc1ccc(C)c([N+](=O)[O-])c1 | -1.78%
O=C1NC(=O)c2cc([N+](=O)[O-])ccc21 | 1.8%
Cc1c(N)cccc1[N+](=O)[O-] | -0.458%
O=C1CCC(=O)O1 | -4.75%
COc1cccc2sc(N)nc12 | 8.89%
C1CCC2OC2C1 (configuration not stated) | -4.14%
Cc1ccc(C(=O)O)cc1 | 3.84%
CC(=O)c1ccccc1[N+](=O)[O-] | 1.69%
C=CCCCCCC | 3.09%
